Compounds with a hit are over-represented: about 2.4% of the library has one in this group of screens.
LT uptake inh: inhibitors of anthrax lethal toxin internalization | Cells, anthrax lethal toxin internalization, FRET ratio (460/530) | 70,000 tested, 0.67% active | AID 912 | Potency, µM (titrated, usually from 40 µM), for the others: at the top dose activity change, negative = inhibition, hits mostly inhibitors; note: % is set by controls: 0 for no effect and ±100 for the full control effect; nearly all actives have a fitted effect of over 50% in size
AmpC det inh: inhibitors of E. coli AmpC beta-lactamase with detergent; 71,000 tested, 0.09% active; Potency, µM (series often up to 28.7 µM), for the others: top-dose activity change, negative = inhibition; P00811; purified AmpC, nitrocefin hydrolysis with detergent; AID 584; active = well fitted curve in the direction sought with a large enough effect; inconclusive = small, poorly fitted or top-dose-only effect; note: % is set by controls: 0 for no effect and ±100 for the full control effect
Target sequence (P00811 whole entry, looked up): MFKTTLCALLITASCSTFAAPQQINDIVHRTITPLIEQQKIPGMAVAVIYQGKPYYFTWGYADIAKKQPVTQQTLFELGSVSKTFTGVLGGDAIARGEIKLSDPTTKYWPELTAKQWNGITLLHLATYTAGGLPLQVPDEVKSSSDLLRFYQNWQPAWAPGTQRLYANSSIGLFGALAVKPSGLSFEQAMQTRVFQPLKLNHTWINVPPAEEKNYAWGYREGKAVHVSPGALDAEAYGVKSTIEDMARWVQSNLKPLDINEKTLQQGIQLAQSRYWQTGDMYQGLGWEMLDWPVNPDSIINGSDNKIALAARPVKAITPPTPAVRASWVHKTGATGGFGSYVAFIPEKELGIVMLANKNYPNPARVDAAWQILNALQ
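E. coli AmpC (5.3 nM) in 20 mM phosphate pH 7.0 with 0.01% Triton X-100, preincubated 15 min RT with compound; nitrocefin (2 uL of 800 uM stock) hydrolysis followed by 480 nm absorbance every 20 s over 4 min.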
SmPrx2 inh: inhibitors of Schistosoma mansoni peroxiredoxin 2 | S. mansoni Prx2 activity coupled to TGR/GSH (TGR is thioredoxin glutathione reductase), NADPH fluorescence loss, qHTS | Potency, µM | 65,000 tested, 0.07% active | AID 448
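Purified S. mansoni TGR and Prx2 in pH 7.4 phosphate buffer with EDTA and Tween-20 were preincubated with compounds for 15 min. Further NADPH/GSH was added, then a 2.5 mM H2O2 aliquot initiated turnover, followed kinetically by NADPH fluorescence.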
AmpC nodet inh: blocks E. coli AmpC beta-lactamase in absence of detergent | P00811 | AmpC nitrocefin hydrolysis, absorbance 480 nm, no detergent | Potency, µM (highest dose often 28.7 µM), without a hit: top-dose activity change, negative = inhibition | 71,000 tested, 1.8% active | AID 585; note: % of control where 0% means no effect
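AmpC in 20 mM phosphate buffer pH 7.0 was preincubated 15 min at room temperature with compounds. Nitrocefin (800 uM stock) was then added and hydrolysis followed at 480 nm every 20 s for 4 min.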
* = called active by the depositor; ? = inconclusive; . = no result given; ! = not confirmed by another sample; [ ] = dose if it differs, or a comment. Unless noted, calls come from the whole dose curve. Potency is the fitted concentration of half-maximal effect.

SMILES | LT uptake inh | AmpC det inh | SmPrx2 inh | AmpC nodet inh
CCCn1c(C)nc2c(N(C)CCN(C)C)nc(C)nc21 | ? | 10% | . | 14%
COC(=O)C1=C(C)N(Cc2ccccc2)[C@]23O[C@](C(=O)OC)(C(=O)N2C1c1ccccc1)C1CCCC(=O)C13 (some centres not stated) | -5%[8 µM] | . | . | .
COCCCNC(=O)CN1C(=O)CSc2ncccc21 | 4% | 5% | >57 | -4%
CC(=O)c1ccc(OCC(O)CN2CCN(CCO)CC2)cc1 (configuration not stated) | 1% | 11% | >57 | 4µM*[single pt active]
COc1ccccc1OCCCCNC(C)(C)C | -16% | 7% | >57 | -8%
O=C(NCCN1CCOCC1)c1ccc(CS(=O)(=O)c2ccc(Br)cc2)o1 | -3% | -1% | >57 | 31%
O=C(CSc1nnc(Cc2csc(Nc3cccc(Cl)c3)n2)o1)N1CCc2ccccc21 | -26% | 1% | >57 | 13µM*
O=CN1C[C@H]2C[C@@H](C1)c1cccc(=O)n1C2 | -11% | 3% | >57 | 5%
Cc1ccc(-c2csc(NC(=O)c3cccc(S(=O)(=O)N4CCN(C)CC4)c3)n2)cc1 | -24% | 11% | >57 | 134%
CN1CCN(CCCNC(=O)c2cc3c(=O)n(C)c4ccccc4c3s2)CC1 | 10µM* | 5% | >57 | 33%
CCN(CC)CCCN(C(=O)c1cccs1)c1nc(-c2ccc(OC)cc2)cs1 | 10µM* | -7% | >57 | 103%
CC1=C/C(=C\c2ccc3c(c2)OCO3)C(=O)S1 | ? | ? | >57 | 13µM*
Cn1c(=O)c2cc(S(=O)(=O)NC(C(=O)NCc3cccnc3)c3ccccc3)ccc2n(C)c1=O (configuration not stated) | -7% | 14% | >57 | 4µM*[single pt active]
O=C(NCCCN1CCOCC1)c1ccc(CS(=O)(=O)c2ccc(Br)cc2)o1 | -11% | 10% | >57 | 4µM*[single pt active]
O=C(NCc1ccco1)c1cc2c(s1)CSC2 | -13% | 12% | . | -25%
CCC(c1nnnn1Cc1cccs1)N1CCN(c2nc3ccccc3s2)CC1 (configuration not stated) | 10µM* | 8% | >57 | 36%
COCCCNC(=O)Cn1ncc2c(=O)oc3ccccc3c21 | 11% | -2% | >57 | -2%
CCCCN(CC)CCNS(=O)(=O)c1cccc2cccnc12 | -26% | 28% | >57 | 4%
O=C(Cn1ncc2c(=O)oc3ccccc3c21)NCC1COc2ccccc2O1 (configuration not stated) | -3% | 13% | >57 | 0.79µM*
COC(=O)C/C=C\[C@H](C)[C@H](CO)NS(=O)(=O)c1ccc(C)cc1 | -17%[8 µM] | . | . | .
Cl.Cl.Cl.Cl.Cl.Cl.N.N.N.N.NNNNN.NNNNN.O.O.[Ru].[Ru].[Ru] | -6% | -7% | >57 | 5µM*
Cc1ccsc1-c1nc(CSCC(=O)N2CCN(c3ccccc3)CC2)c(C)o1 | 16µM* | 10% | >57 | 127%
CCCn1c(C)c(C(=O)c2ccc3ccccc3c2)c2ccccc21 | 13µM* | -5% | >26 | 19%
COc1ccc(C)cc1NC(=O)c1nnn(Cc2cccc(F)c2)c1N | -6% | 15% | . | 3.2µM*[single pt active]
COc1ccc2cc3cc(C(=O)NCc4ccc5c(c4)OCO5)oc3nc2c1 | 9% | -2% | >57 | 3%
SMILES | LT uptake inh | AmpC det inh | SmPrx2 inh | AmpC nodet inh
O=C(O)CCSc1ncnc2nc[nH]c12 | -8%[8 µM] | -4%[5.75 µM] | >57 | 2%[5.75 µM]
Oc1ccc(Cl)cc1-c1cc(-c2ccccc2)n[nH]1 | ? | 19% | >57 | 4µM*[single pt active]
CCOC(=O)N1CCN(C(=O)c2cccc(NC3=NC4CS(=O)(=O)CC4S3)c2)CC1 (configuration not stated) | 0% | -3% | >57 | -3%
Nc1nc2c(s1)CC(c1ccccc1)CC2 (configuration not stated) | 4% | 8% | >57 | 7.9µM*
CC(C)CN(CC(C)C)c1nnc(N)s1 | 0% | 26% | >57 | 4µM*[single pt active]
C=CCN1C[C@@H](C)N([C@H](c2ccc(C(=O)N(CC)CC)cc2)c2cccc(OC)c2)C[C@H]1C | ? | -1% | >57 | 22%
CC(=O)c1ccc(OCC(O)CN2C(C)(C)CC(O)CC2(C)C)cc1 (configuration not stated) | 1% | 14% | >57 | 4µM*[single pt active]
CCCCN(CC)CCNc1c(NC2CCN(C(=O)OCC)CC2)c(=O)c1=O | -16% | 14% | >57 | 4µM*[single pt active]
Cc1ccc(CCNC(=O)CCNS(=O)(=O)c2ccc3c(c2)c(=O)n(C)c(=O)n3C)cc1 | 2% | 10% | >57 | 39%
COCCn1c(=O)c(CCc2ccccc2)nc2cnc(N(C)C)nc21 | ? | 0% | >57 | 82%
Cc1ccc(S(=O)(=O)NCCn2c(C)cc3ccccc32)cc1 | -9% | -3% | >57 | 16µM*[single pt active]
O=C(O)c1cc(Cl)cc(Cc2cc(Cl)cc(C(=O)O)c2O)c1O | ? | -4%[5.75 µM] | >57 | -7%[5.75 µM]
Cc1cc(NC(=O)Cn2c(=O)n(Cc3ccccc3)c(=O)c3ccccc32)no1 | -7% | -1% | >57 | 10µM*
COc1ccc(OCC(O)CN2CCCCC2)cc1 (configuration not stated) | -9% | 11% | >57 | 4µM*[single pt active]
CC#CCOCC/C=C1/c2ccccc2C(OC)C1C (configuration not stated) | -7%[8 µM] | . | . | .
Cc1cccc(CCNC(=O)CN(C)S(=O)(=O)c2ccc3c(c2)c(=O)n(C)c(=O)n3C)c1 | -10% | 14% | >57 | 4µM*[single pt active]
CCC(Sc1nccn1C)C(=O)Nc1nnc(C)s1 (configuration not stated) | -10% | 8% | >57 | 4µM*[single pt active]
CCOC(=O)Cn1c(=O)oc2cc(S(=O)(=O)NCCCc3ccccc3)ccc21 | ? | 13% | >57 | 0.32µM*[single pt active]
COc1ccc(OCC2CC3C(CCC(C)C3c3ccc(Br)cc3)C(=O)O2)cc1 (configuration not stated) | -14%[8 µM] | . | . | .
Nc1nc(SCc2ccccc2)ns1 | ? | -4% | >57 | -17%
CCOC(=O)C1CCCN(c2c(Nc3ccc(C)c(C)c3)c(=O)c2=O)C1 (configuration not stated) | ? | 13% | >57 | 3.2µM*[single pt active]
CC(=O)c1ccc(OCC(O)CN2CCN(Cc3ccc4c(c3)OCO4)CC2)cc1 (configuration not stated) | -17% | 14% | >57 | 4µM*[single pt active]
COC(=O)N1CCN(C(=O)Cc2ccc(Cl)c(Cl)c2)[C@H](CN2CCCC2)C1 | ? | 1% | 14*! | 36%
O=C(NCc1ccc2c(c1)OCO2)c1cc2c(s1)CSC2 | -3% | 5% | >57 | 13µM*[single pt active]
Clc1cc(Cl)c(-c2cc(Cl)c(Cl)cc2Cl)cc1Cl | 3.2µM* | 9% | . | -5%
CCCCN(CCCC)CCn1cnc2c([nH]c3ccc(OC)cc32)c1=O | -14% | 13% | >57 | 4µM*[single pt active]
O=C(CN1CC(c2ccccc2)CC1=O)NCc1ccc(F)cc1 (configuration not stated) | -8% | 11% | >57 | 4µM*[single pt active]
O=C(Nc1nc(-c2cccs2)cs1)c1ccc(Cl)s1 | 10µM* | 12% | >57 | ?

Screening data from PubChem.
